# Data reported in PubChem BioAssay (EPA / NIEHS).
# Calls of active or inactive are those of the source. How the source made its calls: active means hit-call score of the fitted dose curve at least 0.9, where 1 is the maximum; inactive means score below 0.9.
# Read-out: serum amyloid A (SAA), SAA1 (gene 6288)
# Assay: BSK_CASM3C_SAA: BioMAP Diversity Plus: CASM3C Assay for serum amyloid A (SAA) Biomarker Activity (AID 2283049);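 further: SAA protein level quantified by ELISA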
# Details: primary human coronary artery smooth muscle cells; actives raise or lower the signal
SMILES,outcome,AC50
Cn1cc[nH]c1=S,inactive,–
CC(C)CC(C)O (stereo unspecified),inactive,–
O=C1CN(N=Cc2ccc([N+](=O)[O-])o2)C(=O)N1,inactive,–
OCc1ccccc1,inactive,–
NC(=O)N(O)[C@@H]1COc2cc(OCc3ccccc3)ccc21,inactive,–
C=CCc1cc(S(=O)(=O)c2ccc(O)c(CC=C)c2)ccc1O,–,28.3 µM (active)
CC(C)C(=O)Nc1ccc([N+](=O)[O-])c(C(F)(F)F)c1,inactive,–
CCn1nc(C)c2c1C(=O)NCC(c1ccc(O)cc1)=N2,inactive,–
COc1cc2c(c(OC)c1OC)-c1ccc(OC)c(=O)cc1[C@@H](NC(C)=O)CC2,inactive,–
CNC(C)=O,inactive,–
CCOC(N)=O,inactive,–
FC(F)=C(F)C(F)(F)C(F)(F)C(F)(F)C(F)(F)C(F)(F)C(F)(F)F,inactive,–
c1ccc2cc3ccccc3cc2c1,inactive,–
CCCCOC(=O)c1ccccc1,inactive,–
O=C(Cl)C(F)(F)C(F)(F)C(F)(F)C(=O)Cl,inactive,–
Cn1c(=O)c2[nH]cnc2n(C)c1=O,inactive,–
CCCOc1ccc(S(=O)(=O)N2CCN(CC)CC2)cc1-c1nc2c(CC)n(Cc3ccccn3)nc2c(=O)[nH]1,inactive,–
CC(C)CCCCCCOC(=O)C1CCCCC1C(=O)OCCCCCCC(C)C (stereo unspecified),inactive,–
COS(C)(=O)=O,inactive,–
O=C(O)[C@H](O)[C@@H](O)C(=O)O,inactive,–
Cc1nccn1-c1ccc(Sc2cccc(C3(C(N)=O)CCOCC3)c2)cc1,inactive,–
CCCc1ccccc1,inactive,–
C[C@@H](Oc1ccc(CNC(=O)c2cccnc2Oc2ccc3c(c2)OCO3)c(F)c1)C(=O)O,inactive,–
Cc1ncc([C@@H](CCCCCCc2ccc3c(n2)NCCC3)CC(=O)O)cn1,inactive,–
NNC(=O)c1ccncc1,inactive,–
OC(CCl)CCl,inactive,–
OCCC(F)(F)C(F)(F)C(F)(F)C(F)(F)F,inactive,–

# Read-out: not listed separately
# Assay: BSK_CASM3C_SRB: Viability Assessment in the BioMAP Diversity Plus: CASM3C Assay (AID 2283050);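 further: total protein by SRB staining as cytotoxicity measure in parallel cultures; cells exposed to compound for 24 h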
# Details: primary human coronary artery smooth muscle cells
SMILES,outcome,AC50
Cn1cc[nH]c1=S,inactive,–
CC(C)CC(C)O (stereo unspecified),inactive,–
O=C1CN(N=Cc2ccc([N+](=O)[O-])o2)C(=O)N1,inactive,–
OCc1ccccc1,inactive,–
NC(=O)N(O)[C@@H]1COc2cc(OCc3ccccc3)ccc21,inactive,–
C=CCc1cc(S(=O)(=O)c2ccc(O)c(CC=C)c2)ccc1O,–,31.2 µM (active)
CC(C)C(=O)Nc1ccc([N+](=O)[O-])c(C(F)(F)F)c1,inactive,–
CCn1nc(C)c2c1C(=O)NCC(c1ccc(O)cc1)=N2,inactive,–
COc1cc2c(c(OC)c1OC)-c1ccc(OC)c(=O)cc1[C@@H](NC(C)=O)CC2,inactive,–
CNC(C)=O,inactive,–
CCOC(N)=O,inactive,–
FC(F)=C(F)C(F)(F)C(F)(F)C(F)(F)C(F)(F)C(F)(F)C(F)(F)F,inactive,–
c1ccc2cc3ccccc3cc2c1,inactive,–
CCCCOC(=O)c1ccccc1,inactive,–
O=C(Cl)C(F)(F)C(F)(F)C(F)(F)C(=O)Cl,inactive,–
Cn1c(=O)c2[nH]cnc2n(C)c1=O,inactive,–
CCCOc1ccc(S(=O)(=O)N2CCN(CC)CC2)cc1-c1nc2c(CC)n(Cc3ccccn3)nc2c(=O)[nH]1,inactive,–
CC(C)CCCCCCOC(=O)C1CCCCC1C(=O)OCCCCCCC(C)C (stereo unspecified),inactive,–
COS(C)(=O)=O,inactive,–
O=C(O)[C@H](O)[C@@H](O)C(=O)O,inactive,–
Cc1nccn1-c1ccc(Sc2cccc(C3(C(N)=O)CCOCC3)c2)cc1,inactive,–
CCCc1ccccc1,inactive,–
C[C@@H](Oc1ccc(CNC(=O)c2cccnc2Oc2ccc3c(c2)OCO3)c(F)c1)C(=O)O,inactive,–
Cc1ncc([C@@H](CCCCCCc2ccc3c(n2)NCCC3)CC(=O)O)cn1,inactive,–
NNC(=O)c1ccncc1,inactive,–
OC(CCl)CCl,inactive,–
OCCC(F)(F)C(F)(F)C(F)(F)C(F)(F)F,inactive,–

# Read-out: Thrombomodulin, THBD (gene 7056)
# Assay: BSK_CASM3C_Thrombomodulin: BioMAP Diversity Plus: CASM3C Assay for Thrombomodulin Biomarker Activity (AID 2283051);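 further: thrombomodulin protein level measured by ELISA 24 h after dosing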
# Details: primary human coronary artery smooth muscle cells; actives raise or lower the signal
row,SMILES,outcome
1,Cn1cc[nH]c1=S,inactive
2,CC(C)CC(C)O (stereo unspecified),inactive
3,O=C1CN(N=Cc2ccc([N+](=O)[O-])o2)C(=O)N1,inactive
4,OCc1ccccc1,inactive
5,NC(=O)N(O)[C@@H]1COc2cc(OCc3ccccc3)ccc21,inactive
6,C=CCc1cc(S(=O)(=O)c2ccc(O)c(CC=C)c2)ccc1O,inactive
7,CC(C)C(=O)Nc1ccc([N+](=O)[O-])c(C(F)(F)F)c1,inactive
8,CCn1nc(C)c2c1C(=O)NCC(c1ccc(O)cc1)=N2,inactive
9,COc1cc2c(c(OC)c1OC)-c1ccc(OC)c(=O)cc1[C@@H](NC(C)=O)CC2,inactive
10,CNC(C)=O,inactive
11,CCOC(N)=O,inactive
12,FC(F)=C(F)C(F)(F)C(F)(F)C(F)(F)C(F)(F)C(F)(F)C(F)(F)F,inactive
13,c1ccc2cc3ccccc3cc2c1,inactive
14,CCCCOC(=O)c1ccccc1,inactive
15,O=C(Cl)C(F)(F)C(F)(F)C(F)(F)C(=O)Cl,inactive
16,Cn1c(=O)c2[nH]cnc2n(C)c1=O,inactive
17,CCCOc1ccc(S(=O)(=O)N2CCN(CC)CC2)cc1-c1nc2c(CC)n(Cc3ccccn3)nc2c(=O)[nH]1,inactive
18,CC(C)CCCCCCOC(=O)C1CCCCC1C(=O)OCCCCCCC(C)C (stereo unspecified),inactive
19,COS(C)(=O)=O,inactive
20,O=C(O)[C@H](O)[C@@H](O)C(=O)O,inactive
21,Cc1nccn1-c1ccc(Sc2cccc(C3(C(N)=O)CCOCC3)c2)cc1,inactive
22,CCCc1ccccc1,inactive
23,C[C@@H](Oc1ccc(CNC(=O)c2cccnc2Oc2ccc3c(c2)OCO3)c(F)c1)C(=O)O,inactive
24,Cc1ncc([C@@H](CCCCCCc2ccc3c(n2)NCCC3)CC(=O)O)cn1,inactive
25,NNC(=O)c1ccncc1,inactive
26,OC(CCl)CCl,inactive
27,OCCC(F)(F)C(F)(F)C(F)(F)C(F)(F)F,inactive
